Screening results deposited in PubChem by National Center for Advancing Translational Sciences (NCATS).
S-ASM inh = blocks human secretory acid sphingomyelinase; Potency, µM (titrated, usually from 57.5 µM), for the others: at the top dose activity change, negative = inhibition, usual class: inhibitors; P17405; hit rate 0.006% among 340,000; placental ASM, HMU-PC fluorogenic substrate, 60 min; AID 504937; note: potency is the fitted concentration of half-maximal effect
Target sequence (P17405 47-631 limits assumed): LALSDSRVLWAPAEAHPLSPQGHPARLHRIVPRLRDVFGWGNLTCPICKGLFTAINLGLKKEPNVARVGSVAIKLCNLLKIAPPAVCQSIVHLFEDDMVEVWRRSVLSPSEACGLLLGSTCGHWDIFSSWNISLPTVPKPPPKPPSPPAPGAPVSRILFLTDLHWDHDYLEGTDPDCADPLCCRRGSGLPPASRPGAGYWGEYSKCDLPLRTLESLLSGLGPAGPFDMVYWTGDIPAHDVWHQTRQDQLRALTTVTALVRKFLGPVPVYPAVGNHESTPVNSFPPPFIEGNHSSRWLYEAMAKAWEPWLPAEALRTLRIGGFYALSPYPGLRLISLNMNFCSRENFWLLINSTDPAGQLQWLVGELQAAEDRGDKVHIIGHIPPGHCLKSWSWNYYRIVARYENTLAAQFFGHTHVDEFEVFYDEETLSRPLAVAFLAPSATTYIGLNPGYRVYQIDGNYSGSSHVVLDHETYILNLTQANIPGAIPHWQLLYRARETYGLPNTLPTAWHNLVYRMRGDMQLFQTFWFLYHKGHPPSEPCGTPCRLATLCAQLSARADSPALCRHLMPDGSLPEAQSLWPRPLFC
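Steps: dispense placental human ASM, pin compound, wait 10 min at room temperature, add HMU-PC0 substrate at 9 uM final, incubate 60 min at 37 °C, add stop solution raising pH to 10, read fluorescence.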
HepG2 viability = HepG2 cytotoxicity, counter-screen for TGF-b inhibitors; HepG2 CAGA-GFP viability, ATP luminescence, 18 h; Potency, µM (doses to about 46.1 µM), for the others: at the top dose activity change, negative = cytotoxicity, actives largely listed as cytotoxic; hit rate 0.76% among 410,000; AID 588856; note: potency is the fitted concentration of half-maximal effect
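CellTiter-Glo luminescence gave cytotoxicity after 18 hours at 37 degrees C. The cells were HepG2 CAGA-GFP in 1% FBS DMEM, stimulated with 500 pg/mL TGF-beta after compound addition. %Activity was normalised to no-cell wells (complete cell-killing) and DMSO (no toxicity), and curves were fitted and classified.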
TGFb SMAD3 inh = blocks TGF-b signaling; Potency, µM (titrated, usually from 46.1 µM), inactives show at the highest dose activity, negative = inhibition, actives largely listed as inhibitors; AID 588855; hit rate 1.2% among 410,000; HepG2 CAGA-GFP TGF-b/SMAD3 reporter, GFP fluorescence, 18 h; TGF-beta stimulated, 500 pg/mL final; note: potency is the fitted concentration of half-maximal effect; % is set by controls: 0 for no effect and ±100 for the full control effect; nearly all actives have a fitted effect of over 65% in size
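TGF-beta reporter screen: HEPG2 CAGA-GFP, 1% FBS, 500 pg/mL TGF-beta final, 18 h; per-cell GFP summed per well; curves fitted and categorized by class.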
TDP1 cell noCPT = qHTS for Inhibitors of human tyrosyl-DNA phosphodiesterase 1 (TDP1): qHTS in cells in absence of CPT; DT40 Tdp1-/- hTDP1 cells, no CPT, ATP luminescence, 48 h; Potency, µM (series often up to 46.2 µM), for inactives: at the top dose activity change, negative = growth inhibition, hits mostly inhibitors; hit rate 15% among 420,000; note: potency is the fitted concentration of half-maximal effect; % is set by controls: 0 for no effect and ±100 for the full control effect; nearly all actives have a fitted effect of over 55% in size
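Luminescent ATP content (CellTiter-Glo) served as the growth readout. Knockout chicken DT40 cells expressing human TDP1 were exposed to compounds without camptothecin for a minimum 48 hr at 37 °C.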
IL1B secr inh = blocks inflammasome-driven IL-1 beta release. AID 743279. THP-1 LPS/ATP IL-1B secretion, AlphaLISA, 16 h; active compounds read low. hit rate 4.7% among 360,000. activity change, % at 57.5 µM; in the data active = activity change below about -50%; inconclusive = mostly about -30% to -49%; note: % is set by controls: 0 for no effect and ±100 for the full control effect
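THP-1 cells pretreated 1 hr with compounds (up to 57.5 uM final), then stimulated with LPS (250 ng/mL final) plus ATP (1.25 mM final); secreted IL-1B measured by AlphaLISA after 16 hr, decreased signal indicating inhibition.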
DT40 TDP1 CPT = growth inhibition of DT40 Tdp1-/-;hTDP1 cells with camptothecin (screen for TDP1 inhibitors). chicken DT40 Tdp1-/-;hTDP1 cells + 20 nM CPT, ATP luminescence, 48 h. Potency, µM (titrated, usually from 46.2 µM), for inactives: top-dose activity change, negative = growth inhibition, actives largely listed as inhibitors. hit rate 12% among 420,000. AID 686979; note: potency is the fitted concentration of half-maximal effect; % is set by controls: 0 for no effect and ±100 for the full control effect; nearly all actives have a fitted effect of over 55% in size
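Chicken DT40 Tdp1-/- cells complemented with human TDP1, 400 cells/well, exposed to compounds plus 20 nM camptothecin for at least 48 h at 37 C; viability read as ATP content by CellTiter-Glo luminescence.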
The depositor's hits bear a star; u = inconclusive; x = no result shown. Hits are enriched below; roughly 19% of the tested compounds scored in any of these assays. Unless noted, calls come from the whole dose curve; as a rule, active = well fitted curve in the direction sought with a large enough effect; inconclusive = small, poorly fitted or top-dose-only effect, or another doubt; inactive = no such curve, though single readings can be large; an effect the other way counts as inactive or inconclusive.

SMILES	S-ASM inh	HepG2 viability	TGFb SMAD3 inh	TDP1 cell noCPT	IL1B secr inh	DT40 TDP1 CPT
O=C(Oc1cccc2cccnc12)c1cccc(N2C(=O)C3C4CCC(C4)C3C2=O)c1 (stereo not drawn)	9%	-32%	u	4.6µM*	-81*	4.1µM*
COc1ccc(NC(=O)c2cccc(Cn3cc(Br)c([N+](=O)[O-])n3)c2)c(C)c1	-6%	-22%	u	18µM*	22	u
Cc1ccc(-c2nc3ccccc3[nH]2)cc1NC(=O)COc1cccc(C)c1C	x	-30%	0%	x	x	x
Cc1cccc2c1-c1sc(C(=O)N(C)c3cccc(Cl)c3)cc1CO2	x	-25%	u	u	x	16µM*
Cc1ccc2oc(C(=O)N3CCC(O)(c4cccc(C(F)(F)F)c4)CC3)c(C)c2c1	-15%	-39%	u	u	-52*	2%
Cc1ccc(Cn2cc(CN3CC(N4CCN(Cc5ccccc5F)CC4)CS3(=O)=O)nn2)cc1 (stereo not drawn)	x	x	x	16µM*	-2	u
CC1CC(C)CN(CC(=O)NNC(=O)COc2ccc(Cl)cc2)C1 (stereo not drawn)	4%	1%	-11%	-4%	-8	-20%
Cc1ccc(C(=O)NC(=S)Nc2ccc(S(=O)(=O)N3CCN(C)CC3)cc2)cc1	-1%	-10%	5%	21µM*	-6	16µM*
O=C(CC1SC(=Nc2ccccc2)N(Cc2ccccn2)C1=O)Nc1ccc(Br)cc1 (stereo not drawn)	-12%	-30%	u	10µM*	u	16µM*
O=C(N/N=C/C(Br)=C/c1ccccc1)c1ccncc1	-9%	-61%	u	1.6µM*	-84*	1.6µM*
Cc1nc(-c2ccc(NC(=O)CC(C)C)cc2)cs1	1%	7%	8%	u	u	15%
COC(=O)[C@@]12CCCCN1[C@H](c1ccc(-c3ccc(OC)cc3)cc1)[C@H]1C(=O)N(C)C(=O)[C@H]12	-26%	1%	-6%	9.2µM*	-1	12µM*
CCc1ccc2nc(NC(=O)CN3C(=O)NC4(CCCC4)C3=O)sc2c1	-2%	-14%	-10%	u	-16	u
O=c1c2ccccc2nnn1CSc1nnnn1-c1ccc(O)cc1	7%	1%	-10%	u	10	-13%
CCOC(=O)c1cc(-c2ccccc2)n(CC(=O)Nc2ccc(OC)c(OC)c2)c1C	-2%	4%	8%	u	27	u
CCOC(=O)C1CCN(C(=O)COC(=O)c2ccc3c(c2)C(=O)N(c2ccc(OCC)cc2)C3=O)CC1	0%	9%	-1%	11%	2	-12%
COc1cc2c(cc1OC)C(c1ccccc1[N+](=O)[O-])=NCC2	x	-4%	-22%	2.9µM*	47	5.8µM*
CC(C)(CNC(=O)c1ccc(NS(=O)(=O)c2ccc(Br)cc2)cc1)N1CCOCC1	-1%	-57%	-19%	-28%	15	-24%
O=C1COc2ccc3ccccc3c21	13%	-25%	-1%	-25%	52	4%
COC(=O)c1c(C)oc2ccc(N(C(=O)c3ccncc3)S(=O)(=O)c3c(C)cc(C)cc3C)cc12	x	-21%	0%	1.2µM*	x	1.8µM*
CCOc1ccc(CN(C)Cc2cc(=O)oc3c(C)c(C)ccc23)cc1OC	-1%	-16%	-32%	8.2µM*	27	10µM*
O=C(CC(C(=O)O)c1ccc(Cl)cc1)c1ccc(Br)cc1 (stereo not drawn)	3%	10µM*	-4%	-14%	20	8%
Cc1ccc(NC2=C(Cl)C(=O)OC2OC(=O)c2ccco2)c(C)c1 (stereo not drawn)	-2%	-44%	-27%	-45%	0	u
